# Measured values: PubChem BioAssay
# Calls of active or inactive are those of the source. Unless noted, how the calls were made is not given here.
# Columns and labels:
# [1] = system: XIP peptide (Xip251-270) binding; assay: small-molecule binders of XIP peptide, primary screen, biochemical, small-molecule microarray, fluorescence 635/667 nm, 0.1 µg/mL protein (AID 1182); settings: fluorescent protein binding, 635 nm, higher = more signal, called active from +8 up or from −8 down
# XIP peptide (Xip251-270) = assay: small-molecule binders of XIP peptide, primary screen, biochemical, small-molecule microarray, fluorescence 635/667 nm, 0.5 µg/mL protein (AID 1183); settings: small-molecule microarray binding, fluorescence 635 nm; higher = more signal
# [2] = Plasmodium falciparum growth inhibition, primary screen, strain 3D7, DAPI fluorescence, 100 nL (AID 1184);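 further: parasites grown inside human red blood cells in medium with human serum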; settings: P. falciparum 3D7 growth, 3 d, higher = more signal
# [3] = target: Homeobox protein Hox-A13 (Mus musculus) (UniProt Q62424); assay: inhibitors of HoxA13-DNA binding, primary screen, biochemical, fluorescence polarization, labeled oligonucleotide (AID 1185); settings: 15 min, higher = more signal, called active from +8 up or from −8 down
# Homeobox protein Hox-A13 (Mus musculus), sequence (Q62424 whole entry, looked up): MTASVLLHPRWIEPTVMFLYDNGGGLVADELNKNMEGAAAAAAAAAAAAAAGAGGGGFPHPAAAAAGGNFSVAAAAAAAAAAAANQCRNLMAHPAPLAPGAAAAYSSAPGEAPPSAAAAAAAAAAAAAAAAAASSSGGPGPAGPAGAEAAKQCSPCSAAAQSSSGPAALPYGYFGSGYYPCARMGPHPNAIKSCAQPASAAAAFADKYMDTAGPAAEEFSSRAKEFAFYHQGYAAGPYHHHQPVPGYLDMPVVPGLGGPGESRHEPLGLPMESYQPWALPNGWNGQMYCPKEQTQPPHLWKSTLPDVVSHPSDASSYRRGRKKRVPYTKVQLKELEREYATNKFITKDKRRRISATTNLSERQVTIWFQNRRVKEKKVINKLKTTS
# [4] = inhibitors of hydroxyurea-induced Chk1 phosphorylation, primary screen, imaging, HeLa, phospho-Chk1 antibody, percent positive cells (AID 1186); settings: hydroxyurea-induced phospho-Chk1 immunofluorescence imaging, higher = more signal
# [5] = inhibitors of hydroxyurea-induced Chk1 phosphorylation, primary screen, imaging, HeLa, phospho-Chk1 nuclear intensity (AID 1187); settings: hydroxyurea-induced phospho-Chk1 immunofluorescence imaging, higher = more signal
Compound,composite z-score [1],composite z-score (XIP peptide (Xip251-270)),z-score [2],z-score [3],z-score [4],z-score [5]
C=C(/C=C/CNS(=O)(=O)c1ccc(C)cc1)[C@H](O)[C@H]1CCCN1S(=O)(=O)c1ccccc1[N+](=O)[O-],-0.121 (inactive),0.729,-2.04,-5.58 (inactive),-0.0778 (inactive),0.181 (inactive)
COc1cc(CO)cc(I)c1O[C@H]1C=C(C(=O)NCCO)C[C@@H](N(CC2CCCCC2)C(=O)c2ccc(C(F)(F)F)cc2)[C@@H]1O,-0.175 (inactive),0.516,1.09,-6.43 (inactive),-0.409 (inactive),-0.884 (inactive)
NCCCCCCNC(=O)[C@@H]1C[C@@H]2C(=O)N3CCC[C@H]3C(=O)N2[C@@H]1c1ccc(O)cc1,-0.386 (inactive),0.664,1.42,-2.07 (inactive),0.683 (inactive),0.289 (inactive)
CC=CC(O)C1C=CC2C(=O)N(C)C(=O)C2N1Nc1ccc([N+](=O)[O-])cc1[N+](=O)[O-] (centres undefined),0.32 (inactive),0.266,0.619,-0.734 (inactive),-0.0994 (inactive),-0.104 (inactive)
COCCOC(=O)N1C(=O)[C@@]2(c3cc(C#CC4=CCCCC4)ccc31)[C@H](c1ccccc1OCCO)N1[C@H](c3ccccc3)[C@H](c3ccccc3)OC(=O)[C@H]1[C@@H]2C(=O)N1CCc2cc(OC)c(OC)cc2C1,3.26 (inactive),0.717,-1.68,2.38 (inactive),0.0575 (inactive),0.139 (inactive)
[N-]=[N+]=Nc1ccccc1[C@H]1OC(c2ccc(OCCCO)cc2)=N[C@@]1(CCS(=O)(=O)c1ccccc1)C(=O)N1CCCCC1,0.154 (inactive),0.755,-2.19,-1.18 (inactive),-0.483 (inactive),-0.458 (inactive)
O=C1O[C@@H](c2ccccc2)[C@@H](c2ccccc2)N2[C@@H](c3ccc(O)cc3)[C@]3(C(=O)Nc4ccc(C#CCCO)cc43)[C@@H](C(=O)NC[C@H](O)c3ccccc3)[C@H]12,0.437 (inactive),0.478,-0.656,-5 (inactive),-0.101 (inactive),-0.46 (inactive)
C=CC[C@@]1(C(=O)O)N=C(c2ccc(OCCCO)cc2)O[C@@H]1c1ccccc1,0.759 (inactive),0.994,-0.441,-4.13 (inactive),-0.106 (inactive),-0.0411 (inactive)
CCOC(=O)C[C@H]1[C@H](OC(=O)c2ccccc2-c2ccccc2)[C@@H](NC(=O)c2ccc3ccccc3n2)c2cc(OCCCO)ccc2N1C(=O)c1ccc2ccccc2n1,0.123 (inactive),0.309,-0.456,-1.53 (inactive),-0.492 (inactive),-0.588 (inactive)
COC(=O)C1(Cc2ccccc2)C=C2C(=C(c3ccccc3)C(=O)C2C)CN1 (centres undefined),-0.401 (inactive),0.691,-0.246,-9.2 (active),0.222 (inactive),0.532 (inactive)
C[C@]12C(=O)N(CCCCCCO)[C@@H]3C(=O)N(c4ccc(Cl)cc4)CC=CC31O[C@@H]1/C=C\CCCOC(=O)C12 (some centres undefined),-0.295 (inactive),-0.0821,-0.692,-4.68 (inactive),-0.659 (inactive),0.264 (inactive)
O=C1OC[C@@H](c2ccccc2)N2CC(/C=C/c3ccccc3)=CC12 (some centres undefined),0.587 (inactive),0.0221,0.643,-1.36 (inactive),-0.303 (inactive),-0.493 (inactive)
C=C1C2CC3C(=C4C(CO[C@@H]4[C@H]4CCCN4S(=O)(=O)c4ccccc4[N+](=O)[O-])C4C(=O)N(C)C(=O)C34)CC2C(=O)N1C (some centres undefined),0.253 (inactive),0.849,0.769,-7.2 (inactive),-0.0718 (inactive),0.645 (inactive)
COc1ccc([Si](C)(C)[C@H]2[C@H](CCn3cc([C@H](O)c4ccccc4)nn3)O[C@@]3(C(=O)N(Cc4ccc(N5CCOC5=O)cc4)c4ccccc43)[C@@H]2C)cc1,-0.47 (inactive),0.103,-2.29,-2.28 (inactive),-0.138 (inactive),-0.0848 (inactive)
O=C1C[C@]2(c3ccc([N+](=O)[O-])cc3)C(=O)N(Cc3ccccc3)c3cc(CO)ccc3[C@H]2N1CC12CC3CC(CC(C3)C1)C2,0.0547 (inactive),-1.46,-0.734,-1.07 (inactive),0.0585 (inactive),-0.785 (inactive)
CC(C)N1C(=O)[C@@]2(c3ccc([N+](=O)[O-])cc3)CC(=O)N(C3CCCCC3)[C@@H]2c2ccc(CO)cc21,0.888 (inactive),0.287,0.501,0.0267 (inactive),-0.135 (inactive),-0.141 (inactive)
C=CCN1C(=O)[C@]2(CC=C)N=C(c3ccc(OCCCO)cc3)O[C@@H]2c2ccccc21,0.935 (inactive),0.707,-1.96,-0.0163 (inactive),-0.0194 (inactive),0.169 (inactive)
C=C(COC)/C(=C/C[C@@H](OC(=O)c1ccncc1)c1ccc(OCCO)cc1)c1cnc2ccccc2c1,0.39 (inactive),0.595,-2.93,-5.37 (inactive),-0.0998 (inactive),0.349 (inactive)
CON(C)C(=O)C=C1C[C@@H](c2cccc(Cl)c2)O[C@@H](c2cccc(Cl)c2)O1,2.75 (inactive),0.454,-2,-3.48 (inactive),-0.0938 (inactive),-0.0296 (inactive)
